Laboratory results from PubChem BioAssay (EPA / NIEHS).
Records with an inconclusive call do not appear. Active and inactive are the calls of the source. The calls were made as follows: active = hit-call score of the fitted dose curve at least 0.9, where 1 is the maximum; inconclusive = response in the unintended direction; inactive = score below 0.9.

Each compound was assayed against Nuclear receptor subfamily 1 group I member 2 (Homo sapiens) (UniProt O75469) (assay: ATG_PXR_TRANS: Attagene TRANS-FACTORIAL HepG2 Assay for human Pregnane X Receptor (PXR) (AID 2283008)).
Protocol: ATG_TRANS is a cell-based, multiplexed-readout assay that uses HepG2, a human liver cell line, with measurements taken at 24 hours after chemical dosing in a 24-well plate.ATG_PXR_TRANS is one of 30 assay component(s) measured or calculated from the ATG_TRANS assay. It is designed to make measurements of mRNA induction, a form of inducible reporter, as detected with fluorescence intensity signals by Reverse transcription polymerase chain reaction (RT-PCR) and Capillary electrophoresis technology.Data from the assay component ATG_PXR_TRANS was analyzed into 1 assay endpoint. This assay endpoint, ATG_PXR_TRANS, was analyzed in the positive analysis fitting direction relative to DMSO as the negative control and baseline of activity. Using a type of inducible reporter, measures of mRNA for gain-of-signal activity can be used to understand the reporter gene at the transcription factor-level as they relate to the gene NR1I2. Furthermore, this assay endpoint can be referred to as a primary readout, because this assay has produced multiple assay endpoints where this one serves a reporter gene function. To generalize the intended target to other relatable targets, this assay endpoint is annotated to the nuclear receptor intended target family, where the subfamily is non-steroidal.
Human liver HepG2 cells are transiently transfected with multiple reporter transcription units (MRTUs) in 6-well plates using FuGene 6 reagent (Roche; 3 ml FuGene/1 mg DNA). The MRTU constructs are regulated by a cis-regulating element (promoter). […] A major difference between the CIS and TRANS system is that in CIS activities of endogenous TFs are measured, whereas the TRANS assay evaluates changes in activities of exogenous, chimeric NR-Gal4 proteins. […] At the end of 24 hour incubation, total RNA was isolated using TriZol reagent (Invitrogen). The isolated RNA is then reverse-transcribed using oligo(dT) primer and Mo-MLV reverse transcriptase (Invitrogen) with DNAse I (Ambion) treatment for 30 min. The one-tenth of the produced cDNA was amplified by PCR using Taq DNA polymerase (Invitrogen) and two reporter sequence-specific primers. The PCR products were fluorescently labeled by primer extension with 6-arboxyfluorescein (6-FAM) 5'-labeled reporter sequence-specific primer (2 min at 95 C, 20 s at 68 C and 10 min at 72 C) and these products were digested with 5U of HpaI (New England Biolabs) for 2h at 37 C. The fragments were purified using Qiaquick PCR columns (Qiagen), analyzed on an ABI 3130xL genetic analyzer (Applied Biosystems) with peak positions identified by using a set of X-rhodamine (ROX)-labeled MapMarker1000 molecular weight standards (BioVentures). The raw capillary electrophoresis data was processed using Attagraph software (Attagene).

Sequence of Nuclear receptor subfamily 1 group I member 2 (Homo sapiens) (O75469 whole entry, looked up): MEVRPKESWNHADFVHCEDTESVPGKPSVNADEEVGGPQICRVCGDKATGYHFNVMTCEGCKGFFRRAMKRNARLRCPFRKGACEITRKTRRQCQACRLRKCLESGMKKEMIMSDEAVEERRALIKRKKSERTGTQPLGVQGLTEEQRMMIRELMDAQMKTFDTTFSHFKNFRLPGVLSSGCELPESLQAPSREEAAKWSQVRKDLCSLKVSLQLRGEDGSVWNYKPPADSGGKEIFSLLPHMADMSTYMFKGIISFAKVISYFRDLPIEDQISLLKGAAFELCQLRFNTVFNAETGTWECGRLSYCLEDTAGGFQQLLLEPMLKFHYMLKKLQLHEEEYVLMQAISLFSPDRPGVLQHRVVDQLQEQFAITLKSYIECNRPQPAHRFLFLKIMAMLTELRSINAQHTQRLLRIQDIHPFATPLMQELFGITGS

| SMILES | outcome | AC50 |
| --- | --- | --- |
| COc1ccc(CCC(C)=O)cc1 | inactive | – |
| OCC(O)c1ccccc1 (stereo not given) | inactive | – |
| NC1CCCCC1N (stereo not given) | inactive | – |
| OCCc1ccccc1 | inactive | – |
| O=C(Nc1ccc2c(O)c(N=Nc3ccc(N=Nc4ccc(S(=O)(=O)O)cc4)cc3)c(S(=O)(=O)O)cc2c1)c1ccccc1 | inactive | – |
| N#Cc1cscn1 | inactive | – |
| CC(=O)O[C@@H]1C[C@@H]2CC[C@@]1(C)C2(C)C | inactive | – |
| CC(=O)C1(C)CC2=C(CCCC2(C)C)CC1C (stereo not given) | – | 9.83 µM (active) |
| Nc1ccccc1[N+](=O)[O-] | inactive | – |
| CC1(C)O[C@@H]2C[C@H]3[C@@H]4CCC5=CC(=O)C=C[C@]5(C)[C@@]4(F)[C@@H](O)C[C@]3(C)[C@]2(C(=O)CO)O1 | – | 4.98 µM (active) |
| C=C[Si]1(C)O[Si](C)(C=C)O[Si](C)(C=C)O[Si](C)(C=C)O1 (stereo not given) | – | 4.48 µM (active) |
| CCOC(=O)CC(C)O (stereo not given) | inactive | – |
| O=CCc1ccccc1 | – | 13.1 µM (active) |
| CC(C)CCCCCCc1ccc(OCCOCCO)cc1 | inactive | – |
| COc1ccc(N=Nc2cc(C)c(N=Nc3ccc(S(=O)(=O)O)cc3)cc2OC)cc1 | inactive | – |
| COS(=O)(=O)O | inactive | – |
| CC(C)NCC(O)COc1ccc(CC(N)=O)cc1 (stereo not given) | inactive | – |
| CCCCC(CC)(CO)CO | inactive | – |
| CSCCC=O | – | 10.6 µM (active) |
| CC1=C(Br)C(=O)C(Br)=C/C1=C(/c1ccccc1S(=O)(=O)O)c1cc(Br)c(O)c(Br)c1C | – | 29.6 µM (active) |

| SMILES | outcome | AC50 |
| --- | --- | --- |
| CN(C)C(=S)SC(=S)N(C)C | inactive | – |
| O=C1c2ccccc2C(=O)c2c(O)ccc(O)c21 | – | 8.69 µM (active) |
| Nc1c(Cl)cc(Cl)cc1[N+](=O)[O-] | – | 16.5 µM (active) |
| ClC(c1ccccc1)(c1ccccc1)c1ccccc1 | – | 2.2 µM (active) |
| NC(=S)NNC(N)=S | inactive | – |
| CCCCCCCCCC(=O)OC | inactive | – |
| CCCN(CCC)S(=O)(=O)c1ccc(C(=O)O)cc1 | – | 18.7 µM (active) |
| CC1(C)CCC[C@]2(C)[C@H]3CCO[C@]3(C)CC[C@@H]12 | – | 32.6 µM (active) |
| O=C(c1ccccc1)C(O)c1ccccc1 (stereo not given) | inactive | – |
| c1ccc2[nH]cnc2c1 | inactive | – |
| COC(C)(C)CC(C)=O | inactive | – |
| Clc1ccc(C(c2ccccc2Cl)C(Cl)Cl)cc1 (stereo not given) | – | 1.92 µM (active) |
| CCc1ccc(O)c(OC)c1 | inactive | – |
| CC(=O)NCCO | inactive | – |
| Cc1cc(=O)oc2cc(N(C)C)ccc12 | inactive | – |
| OCc1cccc(Oc2ccccc2)c1 | inactive | – |
| CC=Cc1ccc(OCC)c(O)c1 | – | 53.6 µM (active) |
| CC1=CC[C@@]23C[C@@H]1C(C)(C)[C@@H]2CC[C@H]3C | inactive | – |
| COc1ccc(CCN2CCC(Nc3nc4ccccc4n3Cc3ccc(F)cc3)CC2)cc1 | inactive | – |
| CN(C)C(=O)Nc1ccc(Oc2ccc(Cl)cc2)cc1 | – | 26.6 µM (active) |
